Hits are enriched below; roughly 3.5% of the tested compounds scored in any of these assays.
Anthrax LF prot – blocks Bacillus anthracis lethal factor protease; multiplex microsphere protease cleavage assay, LF; inhibition, % at 10 µM; 0.12% of 360,000 active; AID 588501; note: plate controls were buffer without enzyme for full effect and enzyme alone for no effect
BoNT A protease – BoNT A light chain protease inhibition; inhibition, % at 10 µM; multiplex microsphere protease substrate cleavage, flow cytometry; 0.17% of 360,000 active; note: plate controls were buffer without enzyme for full effect and enzyme alone for no effect
BoNT-F LC inh – inhibitors of Botulinum neurotoxin F light chain protease; Multiplex microsphere protease cleavage assay, flow cytometry; inhibition, % at 10 µM; 0.22% of 360,000 active; in the data active = inhibition above about 35%, passing the limit was not always enough; inconclusive = no clear call, values can overlap the other calls; note: plate controls were buffer without enzyme for full effect and enzyme alone for no effect
Autofluor counter – flagged as autofluorescent in microsphere protease counterscreen; compound autofluorescence counterscreen, microsphere flow cytometry; hits give high values; 3.1% of 360,000 active; fluorescence intensity (concentration not given with the values); AID 624483; in the data active = fluorescence intensity above about 16000; inconclusive = no clear call, values can overlap the other calls
* = called active by the depositor; u = inconclusive. Cut-off read from the data, not from the text of the source, unless noted: active = inhibition above about 30%; inconclusive = no clear call, values can overlap the other calls; inactive = below that.

SMILES	Anthrax LF prot	BoNT A protease	BoNT-F LC inh	Autofluor counter
CCC(=Nc1ccc2c(c1)CCC2)c1c(O)n(C2CCCCC2)c(=O)[nH]c1=O	0	u	0	22000*
COc1cccc(N2CCN(Cc3ccc(Cl)cc3)CC2)c1	-8	0	-14	10809
CCCCOc1ccc(-c2nc(=S)[nH][nH]2)cc1	-1	u	0	16673*
Cc1noc(C)c1NC(=O)N(C)C[C@H]1Oc2c(NC(=O)C3CCCCC3)cccc2C(=O)N([C@H](C)CO)C[C@@H]1C	-5	-1	-10	2968
CCOC(=O)C1=CN(Cc2ccco2)S(=O)(=O)NC1c1ccc(Br)cc1F (configuration not stated)	4	0	-10	2894
Cc1ccc(C(=O)Nc2ccncc2)c(C)c1	-9	4	6	2925
C=CCOc1ccc(/C=C/C(=O)OCC(=O)N(C)C2CCS(=O)(=O)C2)cc1 (configuration not stated)	-1	1	7	5876
O/N=C/c1ccc(-c2cc(Cl)ccc2Cl)o1	2	0	1	2532
O=C(Nc1ccc(F)cc1)N1CCC(c2nc3c(nnn3Cc3cccc(Cl)c3)c(=O)[nH]2)CC1	-2	-5	-10	25569*
CSc1ccc(C(=S)N2CCN(C(c3ccccc3)c3ccccc3)CC2)cc1	-2	-2	-5	25174*
COn1c(=S)[nH]c2ccccc2c1=O	-2	u	1	22258*
CC(=O)c1cccc(NCC(=O)N2CCN(S(=O)(=O)c3ccccc3)CC2)c1	3	1	-6	3555
CC(C)Oc1ccc(CSc2nnc3n(C)c(=O)c4c5c(sc4n23)CCCC5)cc1	-1	u	0	24669*
Cc1c(NC(=O)c2ccccc2N)cccc1C(=O)O	-4	0	2	20340*
CS(=O)(=O)c1ccc2nc(NC(=O)c3ccc(Cn4cc(Br)cn4)o3)sc2c1	0	3	13	5296
O=C1/C(=C/c2cccnc2)Oc2cc(OS(=O)(=O)c3ccccc3)ccc21	2	0	-1	10783
CN(Cc1nc2ccccc2c(=O)[nH]1)C(=O)c1ccc(S(=O)(=O)N2CCCC2)cc1	5	-5	0	8382
Clc1ccccc1OCCCCN1CCCCC1	-2	-1	-22	3645
CCNC(=O)COc1ccc(-c2ccccc2)cc1	3	0	-5	10702
Cc1ccc(S(=O)(=O)N2CCN(c3nc(CN4CCCC4)nc4sc(C)c(C)c34)CC2)cc1	-1	2	-9	4889
Cc1ccc(S(=O)(=O)N2CCCCC2C(=O)O)cc1 (configuration not stated)	2	0	-4	3393
CC(C)C(C(=O)Nc1ccc2c(c1)OCCO2)N1C(=O)c2ccccc2C1=O (configuration not stated)	-6	0	-7	8355
O=c1[nH]c(=O)n(CCC2=CCCCC2)c(O)c1C=NCc1cccnc1	-6	0	-3	2457
Cc1nn(CCOc2ccccc2)c(=O)n1-c1cccc(F)c1	-21	7	8	16398*
Cc1cc2cc(C)c3nnc(SCC(=O)Nc4ccc(S(=O)(=O)N5CCCCC5C)cc4)n3c2cc1C (configuration not stated)	-2	0	0	2154
SMILES	Anthrax LF prot	BoNT A protease	BoNT-F LC inh	Autofluor counter
CC1=CC(C)(C)N2C(=O)C3(C(C#N)=C(N)OC4=C3C(=O)CCC4)c3c(C)c(C)cc1c32 (configuration not stated)	-2	-4	-6	17514*
O=C(NC(C(=O)O)c1ccccc1)c1ccccc1 (configuration not stated)	-11	0	-5	4003
CCCCC(=O)NC(=S)Nc1ccc(NC(=O)C(C)C)c(OC)c1	-3	0	-5	4417
CCOC(=O)C1CCCN(C(=O)c2ccc3c(c2)OCO3)C1 (configuration not stated)	-6	1	5	6270
CCOc1cc(N(CC)CC)ccc1/C=C(/C#N)c1nc2ccccc2[nH]1	0	-4	42*	12266
Cc1ccc(C(=O)OCC(=O)NC2CCCC2)cc1	1	1	-21	3604
CCOC(=O)CSc1nc(C)c(C(C)=O)cc1C#N	-1	-3	-2	23558*
O=c1c2cc(N3CCOCC3)ccc2[nH]c(=S)n1Cc1ccc(Cl)cc1	1	1	2	16514*
CCOC(=O)C1=C(C)NC(=O)NC1c1ccc(Cl)cc1Cl (configuration not stated)	-8	3	2	20836*
O=C(Nc1cc(Cl)cc(Cl)c1)C1CCC(=O)N1Cc1ccccc1Cl (configuration not stated)	-6	3	2	21909*
N#Cc1ccsc1NC(=O)c1ccccn1	2	2	3	22222*
Cc1ccc(C2CC(c3cccs3)n3nc(N)nc3N2)cc1 (configuration not stated)	2	1	-2	16364*
Cn1c(=O)n(C)c2cc(S(=O)(=O)N3CCOCC3)ccc21	0	u	-1	20981*
COc1ccc(C(=O)NCC(=O)N2CCCCC2)cc1OC	-1	0	1	3383
CCOc1ccc(N2CC(O)=C(c3ccccc3)C2=N)cc1	9	2	9	4114
CCOC(=O)Cc1csc(NC(=O)CSc2nnc(-c3ccc(NS(=O)(=O)CC)cc3)o2)n1	3	2	3	21681*
CCOc1cccc(CN2CCN(c3cccc(C(F)(F)F)c3)CC2)c1O	-2	0	-6	7873
O=C(Nc1ccccc1C(=O)O)c1cccc(NC(=O)c2ccccc2Br)c1	-7	-2	u	4086
Cc1ccc(C(=O)NCC(=O)N2CCCC(C(F)(F)F)C2)s1 (configuration not stated)	-2	2	2	4254
CC1CCCCN1CCNC(=O)C1CCN(S(=O)(=O)c2cccc3cccnc23)CC1 (configuration not stated)	-3	-4	-11	17441*
CCOc1ccccc1C(=O)NC(C)c1ccc2c(c1)OCO2 (configuration not stated)	1	5	2	18046*
Cc1cc(C)nc(NS(=O)(=O)c2ccc(Br)s2)c1	1	1	-4	5735
C[C@H]1CN=C(N(C)C)N1CCc1ccc(F)cc1	0	-1	-2	3691
COc1ccccc1OC(C)c1nnc(SCC(=O)Nc2c(C)n(C)n(-c3ccccc3)c2=O)n1-c1ccccc1 (configuration not stated)	-1	4	4	21279*
COc1cccc(N2CCN(Cc3cccc(Cl)c3)CC2)c1	-5	u	-6	24340*
CCN(CC)C(=O)C1CCCN(C/C=C/c2ccccc2)C1 (configuration not stated)	-2	-6	-6	25287*
CC(=O)c1c(O)cc(C)n(-c2ccc(F)cc2)c1=O	0	0	0	2847
O=C1CCC(c2ccccc2)N1C(=O)c1cccnc1 (configuration not stated)	-2	-1	1	23368*
CC1(C(=O)Nc2cnc3ccccc3c2)CCN1CCOc1ccccc1 (configuration not stated)	1	0	1	3779
CC(NCc1cccnc1)c1ccccc1 (configuration not stated)	-6	2	7	3202
